# In the supplement of paper PMC10849652:
# About 7,900 targets were measured; listed, in parts, are those with a hit and a random draw of the rest. About 0.6% of all pairs of compound and target were hits. A number with no mark means an inactive call.
# Tests used:
# Test in all cases: log2 fold change, soluble protein after heating vs DMSO (PISA); higher = thermal stabilisation; K562 cells, 10 uM, 30 min; active = over 0.2 and 3.5 SD of the protein, either way, in both replicates (recomputed)
# [1] = compound: CS(=O)(=O)c1ccc(-c2cnc(N)c(C(=O)Nc3ccccc3)n2)cc1
# Procedure, shortened: (§1)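 For each measurement, 10 μM compound was applied for 30 min to K562 cells at 2×10^6 cells/mL. Aliquots were heated for 3 min across 48°C-58°C, pooled, and extracted in PBS with 0.5% NP-40 at 4°C; the supernatant after 21,000xg for 90 min was soluble protein. This was quantified by TMTpro 16plex LC-MS/MS with channel sums equalised, and thermal stability was reported relative to control samples from duplicates, on a log2 fold-change scale.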
# crizotinib = compound: C[C@@H](Oc1cc(-c2cnn(C3CCNCC3)c2)cnc1N)c1c(Cl)ccc(F)c1Cl [crizotinib]
# Procedure, shortened: as §1
# [2] = compound: C[C@@H]1COCCN1C2=NC(=NC(=C2)C3(CC3)S(=O)(=O)C)C4=C5C=CNC5=CC=C4
# Procedure, shortened: as §1
# [3] = compound: C[C@H](C1=CC=C(C=C1)C(=O)NC2=C3C=CNC3=NC=C2)N
# Procedure, shortened: as §1
# duvelisib = compound: C[C@H](Nc1ncnc2nc[nH]c12)c1cc2cccc(Cl)c2c(=O)n1-c1ccccc1 [duvelisib]
# Procedure, shortened: as §1
# gandotinib = compound: Cc1cc(Nc2cc(CN3CCOCC3)c3nc(C)c(Cc4ccc(Cl)cc4F)n3n2)n[nH]1 [gandotinib]
# Procedure, shortened: as §1
# tozasertib = compound: Cc1cc(Nc2cc(N3CCN(C)CC3)nc(Sc3ccc(NC(=O)C4CC4)cc3)n2)n[nH]1 [tozasertib]
# Procedure, shortened: as §1
# [4] = compound: Cc1cc(SCc2sc(-c3ccc(C(F)(F)F)cc3)nc2C)ccc1OCC(=O)O
# Procedure, shortened: as §1
# doramapimod = compound: Cc1ccc(-n2nc(C(C)(C)C)cc2NC(=O)Nc2ccc(OCCN3CCOCC3)c3ccccc23)cc1 [doramapimod]
# Procedure, shortened: as §1
# ispinesib = compound: Cc1ccc(C(=O)N(CCCN)[C@@H](c2nc3cc(Cl)ccc3c(=O)n2Cc2ccccc2)C(C)C)cc1 [ispinesib]
# Procedure, shortened: as §1
# bafetinib = compound: Cc1ccc(NC(=O)c2ccc(CN3CC[C@H](N(C)C)C3)c(C(F)(F)F)c2)cc1Nc1nccc(-c2cncnc2)n1 [bafetinib]
# Procedure, shortened: as §1
# [5] = compound: Cc1cccc(CC(=O)N2CCc3c2ccc(-c2cn(C)c4ncnc(N)c24)c3F)n1
# Procedure, shortened: as §1
# nilotinib = compound: Cc1cn(-c2cc(NC(=O)c3ccc(C)c(Nc4nccc(-c5cccnc5)n4)c3)cc(C(F)(F)F)c2)cn1 [nilotinib]
# Procedure, shortened: as §1
# [6] = compound: Cc1nc(Nc2n[nH]c3c2CN(C(=O)N[C@H](CN(C)C)c2ccccc2)C3(C)C)c2sccc2n1
# Procedure, shortened: as §1
# dasatinib = compound: Cc1nc(Nc2ncc(C(=O)Nc3c(C)cccc3Cl)s2)cc(N2CCN(CCO)CC2)n1 [dasatinib]
# Procedure, shortened: as §1
# [7] = compound: Cc1ncc(-c2ccnc(Nc3ccc(S(C)(=O)=O)cc3)n2)n1C(C)C
# Procedure, shortened: as §1
# [8] = compound: Cn1cc(-c2ccc3c(c2)CCN3C(=O)Cc2cccc(C(F)(F)F)c2)c2c(N)ncnc21
# Procedure, shortened: as §1
# [9] = compound: Cn1cc(-c2ccc3nnc(C(F)(F)c4ccc5ncccc5c4)n3n2)cn1
# Procedure, shortened: as §1
# tipifarnib = compound: Cn1cncc1[C@@](N)(c1ccc(Cl)cc1)c1ccc2c(c1)c(-c1cccc(Cl)c1)cc(=O)n2C [tipifarnib]
# Procedure, shortened: as §1
# mubritinib = compound: FC(F)(F)c1ccc(/C=C/c2nc(COc3ccc(CCCCn4ccnn4)cc3)co2)cc1 [mubritinib]
# Procedure, shortened: as §1
# Chain of UniProt P35520 (P35520 whole entry, looked up): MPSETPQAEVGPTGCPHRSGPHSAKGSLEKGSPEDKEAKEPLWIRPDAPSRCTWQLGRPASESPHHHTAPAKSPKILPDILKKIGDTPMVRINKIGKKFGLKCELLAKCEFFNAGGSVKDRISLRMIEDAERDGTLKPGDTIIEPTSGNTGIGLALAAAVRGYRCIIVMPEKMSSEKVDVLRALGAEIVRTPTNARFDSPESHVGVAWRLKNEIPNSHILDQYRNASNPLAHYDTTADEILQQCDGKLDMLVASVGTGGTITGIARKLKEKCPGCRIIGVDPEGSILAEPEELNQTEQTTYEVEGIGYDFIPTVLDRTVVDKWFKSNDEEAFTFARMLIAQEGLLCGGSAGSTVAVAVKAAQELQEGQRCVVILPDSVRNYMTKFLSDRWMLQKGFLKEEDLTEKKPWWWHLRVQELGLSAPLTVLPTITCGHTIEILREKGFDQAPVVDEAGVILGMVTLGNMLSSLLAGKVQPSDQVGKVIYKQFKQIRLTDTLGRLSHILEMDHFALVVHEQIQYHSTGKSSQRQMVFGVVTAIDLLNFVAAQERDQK
# Chain of UniProt P41240 (P41240 whole entry, looked up): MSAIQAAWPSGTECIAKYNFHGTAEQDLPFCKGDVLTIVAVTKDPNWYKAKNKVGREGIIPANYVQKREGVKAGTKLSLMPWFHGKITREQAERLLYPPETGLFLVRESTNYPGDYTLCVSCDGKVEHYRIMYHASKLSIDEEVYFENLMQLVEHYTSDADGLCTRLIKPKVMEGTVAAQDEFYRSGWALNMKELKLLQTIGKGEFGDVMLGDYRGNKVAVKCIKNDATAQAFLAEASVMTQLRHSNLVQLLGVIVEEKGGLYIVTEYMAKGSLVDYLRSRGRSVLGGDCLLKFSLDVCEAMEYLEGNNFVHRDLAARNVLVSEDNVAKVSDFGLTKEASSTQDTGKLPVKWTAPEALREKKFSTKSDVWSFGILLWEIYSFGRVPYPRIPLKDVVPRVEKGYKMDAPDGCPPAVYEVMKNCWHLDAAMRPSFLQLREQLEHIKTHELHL
# Chain of UniProt P48729 (P48729 whole entry, looked up): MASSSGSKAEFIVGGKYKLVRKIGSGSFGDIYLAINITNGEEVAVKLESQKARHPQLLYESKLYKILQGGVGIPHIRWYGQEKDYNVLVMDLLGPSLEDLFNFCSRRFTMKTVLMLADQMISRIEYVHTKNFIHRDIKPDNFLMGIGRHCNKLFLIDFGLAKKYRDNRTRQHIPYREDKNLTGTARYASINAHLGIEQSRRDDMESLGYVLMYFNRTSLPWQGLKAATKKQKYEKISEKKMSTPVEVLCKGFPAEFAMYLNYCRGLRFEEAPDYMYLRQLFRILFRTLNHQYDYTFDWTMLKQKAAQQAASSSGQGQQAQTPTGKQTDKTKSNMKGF
# Chain of UniProt P08174 (P08174 whole entry, looked up): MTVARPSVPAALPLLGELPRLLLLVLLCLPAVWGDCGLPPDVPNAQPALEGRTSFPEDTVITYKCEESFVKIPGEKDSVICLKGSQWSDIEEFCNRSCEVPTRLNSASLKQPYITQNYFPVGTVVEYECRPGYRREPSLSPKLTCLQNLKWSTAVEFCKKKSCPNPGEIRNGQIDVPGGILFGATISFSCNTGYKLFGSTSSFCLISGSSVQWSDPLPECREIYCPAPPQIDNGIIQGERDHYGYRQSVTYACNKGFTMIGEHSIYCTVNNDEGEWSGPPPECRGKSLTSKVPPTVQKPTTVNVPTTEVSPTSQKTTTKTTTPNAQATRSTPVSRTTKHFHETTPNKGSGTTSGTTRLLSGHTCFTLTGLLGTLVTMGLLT
# Chain of UniProt Q9P031 (Q9P031 whole entry, looked up): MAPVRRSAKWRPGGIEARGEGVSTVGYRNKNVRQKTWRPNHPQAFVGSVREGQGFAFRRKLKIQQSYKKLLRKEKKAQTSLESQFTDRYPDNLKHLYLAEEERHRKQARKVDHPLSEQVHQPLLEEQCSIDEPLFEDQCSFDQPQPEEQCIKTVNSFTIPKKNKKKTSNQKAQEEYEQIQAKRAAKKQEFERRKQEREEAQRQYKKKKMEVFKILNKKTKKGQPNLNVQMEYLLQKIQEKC
# Chain of UniProt Q9P0B6 (Q9P0B6 whole entry, looked up): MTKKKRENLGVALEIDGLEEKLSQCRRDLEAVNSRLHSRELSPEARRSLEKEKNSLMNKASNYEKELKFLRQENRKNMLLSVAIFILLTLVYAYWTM
# Chain of UniProt Q6NZI2 (Q6NZI2 whole entry, looked up): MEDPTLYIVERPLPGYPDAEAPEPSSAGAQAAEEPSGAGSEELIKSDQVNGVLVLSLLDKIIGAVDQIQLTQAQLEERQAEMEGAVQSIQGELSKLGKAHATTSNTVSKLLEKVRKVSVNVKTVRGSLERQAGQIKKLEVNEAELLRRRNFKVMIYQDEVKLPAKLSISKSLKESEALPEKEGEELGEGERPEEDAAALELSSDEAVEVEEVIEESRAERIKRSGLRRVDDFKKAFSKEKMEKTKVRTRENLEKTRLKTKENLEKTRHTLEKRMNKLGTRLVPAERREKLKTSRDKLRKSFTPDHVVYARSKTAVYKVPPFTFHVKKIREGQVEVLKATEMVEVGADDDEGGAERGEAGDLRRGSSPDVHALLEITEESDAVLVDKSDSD
# Chain of UniProt P49336 (P49336 whole entry, looked up): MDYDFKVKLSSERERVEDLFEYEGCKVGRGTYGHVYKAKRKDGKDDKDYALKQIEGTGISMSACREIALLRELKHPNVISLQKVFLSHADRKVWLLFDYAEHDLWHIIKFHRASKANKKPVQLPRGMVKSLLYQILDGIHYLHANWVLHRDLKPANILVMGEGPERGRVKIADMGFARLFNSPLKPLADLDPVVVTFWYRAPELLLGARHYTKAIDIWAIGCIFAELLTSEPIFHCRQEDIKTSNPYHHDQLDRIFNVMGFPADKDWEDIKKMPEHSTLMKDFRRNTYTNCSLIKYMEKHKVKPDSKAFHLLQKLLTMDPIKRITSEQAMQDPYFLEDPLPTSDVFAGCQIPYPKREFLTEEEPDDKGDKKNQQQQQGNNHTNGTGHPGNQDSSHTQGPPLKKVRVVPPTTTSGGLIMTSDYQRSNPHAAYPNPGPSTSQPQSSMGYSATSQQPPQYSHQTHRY
# Chain of UniProt P86791 (P86791 whole entry, looked up): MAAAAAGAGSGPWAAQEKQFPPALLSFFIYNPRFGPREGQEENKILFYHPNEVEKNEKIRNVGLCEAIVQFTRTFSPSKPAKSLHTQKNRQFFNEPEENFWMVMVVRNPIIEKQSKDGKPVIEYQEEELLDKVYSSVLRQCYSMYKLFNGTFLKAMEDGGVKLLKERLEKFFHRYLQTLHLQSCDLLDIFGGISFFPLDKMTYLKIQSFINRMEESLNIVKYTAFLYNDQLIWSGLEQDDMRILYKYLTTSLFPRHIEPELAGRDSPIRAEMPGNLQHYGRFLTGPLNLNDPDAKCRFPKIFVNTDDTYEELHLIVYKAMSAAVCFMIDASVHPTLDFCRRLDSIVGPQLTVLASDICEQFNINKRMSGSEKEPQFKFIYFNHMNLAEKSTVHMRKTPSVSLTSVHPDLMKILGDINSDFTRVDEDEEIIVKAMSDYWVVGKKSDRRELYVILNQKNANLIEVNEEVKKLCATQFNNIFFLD
# Chain of UniProt Q8N1G2 (Q8N1G2 whole entry, looked up): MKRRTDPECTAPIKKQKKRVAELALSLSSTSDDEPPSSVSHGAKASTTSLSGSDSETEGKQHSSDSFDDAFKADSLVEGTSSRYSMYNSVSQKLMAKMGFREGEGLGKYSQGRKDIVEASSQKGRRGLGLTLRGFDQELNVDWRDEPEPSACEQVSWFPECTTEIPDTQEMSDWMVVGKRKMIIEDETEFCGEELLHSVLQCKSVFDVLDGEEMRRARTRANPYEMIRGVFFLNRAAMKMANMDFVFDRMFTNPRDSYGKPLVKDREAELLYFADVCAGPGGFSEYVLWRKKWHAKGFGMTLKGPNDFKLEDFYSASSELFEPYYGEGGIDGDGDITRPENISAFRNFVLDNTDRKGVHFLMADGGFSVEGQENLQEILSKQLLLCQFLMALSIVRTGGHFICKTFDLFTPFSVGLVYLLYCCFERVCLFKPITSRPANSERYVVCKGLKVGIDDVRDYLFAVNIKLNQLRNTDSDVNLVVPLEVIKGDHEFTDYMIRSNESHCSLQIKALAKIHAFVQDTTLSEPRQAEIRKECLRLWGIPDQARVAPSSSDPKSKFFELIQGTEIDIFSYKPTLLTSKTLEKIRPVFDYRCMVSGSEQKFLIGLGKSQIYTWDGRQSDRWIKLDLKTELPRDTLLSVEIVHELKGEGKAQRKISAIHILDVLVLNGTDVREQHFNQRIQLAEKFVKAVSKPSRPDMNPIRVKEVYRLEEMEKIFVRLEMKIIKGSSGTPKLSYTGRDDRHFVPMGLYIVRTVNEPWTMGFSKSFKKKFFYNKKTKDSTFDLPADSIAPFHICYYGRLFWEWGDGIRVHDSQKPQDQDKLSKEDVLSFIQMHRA
# Chain of UniProt O15182 (O15182 whole entry, looked up): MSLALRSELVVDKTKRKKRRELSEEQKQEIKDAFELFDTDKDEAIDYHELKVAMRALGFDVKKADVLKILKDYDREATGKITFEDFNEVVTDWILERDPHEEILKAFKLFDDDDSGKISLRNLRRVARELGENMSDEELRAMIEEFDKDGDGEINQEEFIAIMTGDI
# Chain of UniProt Q96LT7 (Q96LT7 whole entry, looked up): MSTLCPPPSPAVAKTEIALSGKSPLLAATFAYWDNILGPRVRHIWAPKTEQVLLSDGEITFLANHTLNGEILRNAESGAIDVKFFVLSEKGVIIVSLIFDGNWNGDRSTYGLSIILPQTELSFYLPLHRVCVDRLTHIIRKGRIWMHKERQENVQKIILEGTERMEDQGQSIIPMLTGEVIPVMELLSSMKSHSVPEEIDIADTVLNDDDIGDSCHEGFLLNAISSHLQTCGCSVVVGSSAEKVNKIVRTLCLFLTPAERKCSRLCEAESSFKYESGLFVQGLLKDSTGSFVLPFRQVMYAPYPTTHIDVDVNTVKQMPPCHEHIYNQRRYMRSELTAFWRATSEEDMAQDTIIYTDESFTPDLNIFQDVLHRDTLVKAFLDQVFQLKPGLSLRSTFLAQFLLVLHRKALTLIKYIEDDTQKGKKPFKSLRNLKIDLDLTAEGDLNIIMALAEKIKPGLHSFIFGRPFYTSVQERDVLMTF
Target,log2 fold change [1],log2 fold change (crizotinib),log2 fold change [2],log2 fold change [3],log2 fold change (duvelisib),log2 fold change (gandotinib),log2 fold change (tozasertib),log2 fold change [4],log2 fold change (doramapimod),log2 fold change (ispinesib),log2 fold change (bafetinib),log2 fold change [5],log2 fold change (nilotinib),log2 fold change [6],log2 fold change (dasatinib),log2 fold change [7],log2 fold change [8],log2 fold change [9],log2 fold change (tipifarnib),log2 fold change (mubritinib)
CAVIN1 (UniProt Q6NZI2),-0.023,-0.046,-0.34,0.174,-0.131,0.145,0.058,0.06,0.135,0.067,0.114,0.004,-0.047,0.104,-0.001,-0.11,-0.157,-0.204,0.125,-0.067
CCDC59 (UniProt Q9P031),0.09,-0.084,0,0.389,-0.157,0.186,0.01,0.006,0.164,-0.136,0.117,-0.041,0.032,0.048,0.037,0.028,-0.277,-0.13,0.09,-0.056
CSNK1A1 (UniProt P48729),-0.093,-0.115,-0.114,-0.073,-0.04,0.014,-0.034,0.017,0.024,-0.125,-0.044,-0.156,-0.106,-0.008,0.011,0.033,-0.118,-0.055,0.022,-0.086
CCDC9 (UniProt Q9Y3X0),-0.046,0.016,-0.063,0.105,-0.04,0.194,-0.083,-0.012,-0.008,-0.215,-0.011,-0.032,0.002,0.117,0.072,0.028,-0.046,-0.05,-0.004,-0.038
CTBS (UniProt Q01459),-0.05,-0.166,-0.078,0.04,0.017,-0.078,0.069,-0.018,0.009,-0.092,-0.483 (active),-0.069,0.016,-0.007,-0.006,-0.077,-0.093,0.162,0.091,0.025
CHCHD2 (UniProt Q9Y6H1),0,0.161,-0.017,-0.075,0.097,-0.107,0.059,-0.016,-0.037,0.066,-0.026,-0.002,0.037,0.029,0.075,-0.086,0.116,-0.02,-0.06,0.04
CD55 isoform 7 (UniProt P08174),-0.023,0.081,-0.096,-0.14,-0.021,0.052,0.067,-0.031,0.02,0.132,0.168,-0.06,0.086,0.027,0.096,-0.026,-0.051,-0.012,-0.027,-0.075
CAD (UniProt P27708),0.014,-0.271 (active),0,0.033,-0.013,-0.013,-0.115,0.053,-0.028,-0.106,0.011,0.06,-0.095,-0.008,-0.386 (active),0.081,-0.012,-0.097,-0.032,-0.006
CCZ1 (UniProt P86791),0.022,-0.278 (active),0.009,0.005,-0.053,-0.081,-0.039,0.006,-0.036,-0.162,-0.127,0.007,0.024,-0.022,-0.057,-0.098,0.021,0.025,0.043,0.038
CEPT1 (UniProt Q9Y6K0),0.055,-0.226,0.146,0.042,-0.022,-0.268,-0.019,0.047,0.021,-0.214,-0.048,0.032,-0.052,0.156,-0.008,0.044,0.031,-0.014,-0.055,-0.012
CMTR1 (UniProt Q8N1G2),0.02,0.014,0.011,0.059,0.05,0.025,0.002,0.029,-0.036,-0.002,-0.054,0,-0.059,-0.01,-0.059,0.035,-0.033,0.044,-0.03,0.029
CDK5 (UniProt Q00535),0.019,-0.076,0.037,-0.022,0.001,-0.003,-0.055,0.008,0.088,-0.033,-0.091,0.035,-0.055,-0.142,-0.078,-0.034,-0.033,-0.031,-0.054,-0.103
CDC42BPB (UniProt Q9Y5S2),0.068,0.056,-0.031,-0.149,0.012,0.029,0.112,0.005,0.01,-0.148,0.22,-0.034,0.062,-0.118,-0.029,0.106,-0.054,-0.017,0.094,0.177
COX17 (UniProt Q14061),0.026,0.164,0.206,-0.072,0.256,-0.11,0.005,-0.021,-0.037,0.137,,0.078,-0.091,-0.051,0.016,-0.162,0.206,-0.034,,0.038
CD53 (UniProt P19397),0.101,0.047,0.005,-0.084,0.234,-0.016,-0.165,-0.11,0.103,0.023,0.091,-0.418 (active),0.069,0.002,0.078,-0.003,0.145,0.125,0.057,0.081
CDK8 (UniProt P49336),-0.049,-0.029,0.033,0.248,-0.071,-0.13,-0.199,0.155,0.425 (active),0.031,0.109,0.014,,,0.067,,0.057,0.018,0,0.01
CPQ (UniProt Q9Y646),-0.013,-0.023,-0.001,0.049,-0.113,0.055,0.004,-0.058,0.03,0.011,-0.207 (active),0,0.017,0.053,0.069,-0.046,0.012,-0.025,0.031,0.044
CIR1 (UniProt Q86X95),-0.039,0.03,-0.187,0.544 (active),-0.114,0.295,0,0.015,0.092,-0.063,0.001,-0.091,,,0.079,,-0.131,-0.06,0.223,-0.113
CRYM-AS1 (UniProt A6NIL9),0.2,-0.077,-0.132,-0.08,-0.035,-0.299,-0.079,-0.024,-0.144,0.022,0.063,0.048,-0.023,-0.426,-0.108,-0.28,-0.015,-0.189,,0.114
CSK (UniProt P41240),0.082,-0.033,0.112,-0.004,-0.018,-0.018,0.026,0.046,0.003,-0.028,0.088,0.019,0.126,-0.001,0.137,0.017,0.019,-0.031,-0.129,0.107
CETN3 (UniProt O15182),-0.018,0.014,-0.084,-0.071,0.057,0.094,0.037,-0.094,-0.018,0,-0.052,-0.249 (active),-0.051,0.04,0.068,-0.013,-0.026,-0.006,0.086,0.112
CDK6 (UniProt Q00534),0.062,-0.033,-0.042,-0.004,0.033,-0.009,0.001,-0.012,0.018,0.024,-0.017,-0.002,-0.021,-0.079,-0.01,0.081,-0.019,-0.033,-0.043,0.012
C9orf72 (UniProt Q96LT7),0.058,-0.134,-0.024,-0.048,0.008,-0.313 (active),-0.019,0.057,0.01,0.04,0.029,-0.018,0.031,0.073,-0.004,0.006,0.085,-0.05,0.033,0.021
CCDC167 (UniProt Q9P0B6),-0.08,0.025,0.071,0.135,0.263,0.181,-0.121,-0.214,0.034,-0.344 (active),-0.024,-0.057,-0.03,-0.035,0.193,0.026,-0.185,-0.018,0.142,-0.043
CBS (UniProt P35520),-0.024,0.044,0.023,-0.054,0.027,-0.033,-0.032,-0.031,-0.076,-0.019,-0.031,-0.029,0.025,-0.012,0.018,-0.003,0.079,0.035,-0.023,0.056
C4orf33 (UniProt Q8N1A6),0.025,-0.098,0.001,-0.209,0.033,0.019,-0.093,0.005,-0.003,-0.038,-0.143,0.01,0.03,-0.024,-0.002,-0.1,0.056,0.031,-0.007,0.054
